Test results taken from ChEMBL document CHEMBL1961873, “Compounds: GSK PKIS; Assays: Nanosyn kinase panel” (2012).

Assays:
[1] = molecular target: Tyrosine-protein kinase CSK (Homo sapiens) (UniProt P41240); conditions: at 1 µM;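 further: each value is an averaged inhibition reading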
[2] = molecular target: T1, Discoidin domain-containing receptor 2 (Homo sapiens) (UniProt Q16832); conditions: at 0.1 µM
T1 sequence (whole entry): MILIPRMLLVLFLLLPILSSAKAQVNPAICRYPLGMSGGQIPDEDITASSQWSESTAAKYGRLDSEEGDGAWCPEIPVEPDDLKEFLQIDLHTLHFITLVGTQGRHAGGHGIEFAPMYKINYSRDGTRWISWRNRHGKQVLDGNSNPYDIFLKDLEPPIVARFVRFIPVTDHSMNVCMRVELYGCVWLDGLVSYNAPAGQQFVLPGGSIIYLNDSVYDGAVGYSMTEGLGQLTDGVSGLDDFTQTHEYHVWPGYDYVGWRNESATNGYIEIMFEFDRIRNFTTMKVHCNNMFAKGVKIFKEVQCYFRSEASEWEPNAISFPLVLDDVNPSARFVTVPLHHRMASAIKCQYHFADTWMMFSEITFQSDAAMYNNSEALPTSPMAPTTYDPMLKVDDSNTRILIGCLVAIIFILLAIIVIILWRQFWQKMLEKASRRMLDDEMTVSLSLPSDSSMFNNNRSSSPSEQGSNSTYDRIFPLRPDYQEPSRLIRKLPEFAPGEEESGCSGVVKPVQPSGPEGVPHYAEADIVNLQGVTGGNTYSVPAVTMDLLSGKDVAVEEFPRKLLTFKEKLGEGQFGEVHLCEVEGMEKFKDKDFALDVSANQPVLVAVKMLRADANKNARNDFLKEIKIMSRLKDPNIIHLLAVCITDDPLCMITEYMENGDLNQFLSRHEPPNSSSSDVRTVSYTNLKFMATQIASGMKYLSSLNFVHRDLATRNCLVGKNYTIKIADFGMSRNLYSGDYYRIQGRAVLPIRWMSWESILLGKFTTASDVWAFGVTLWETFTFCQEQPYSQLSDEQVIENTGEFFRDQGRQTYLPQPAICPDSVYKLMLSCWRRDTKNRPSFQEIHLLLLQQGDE

[3] = molecular target: T1, Discoidin domain-containing receptor 2 (Homo sapiens); conditions: at 1 µM
[4] = molecular target: Epidermal growth factor receptor (Homo sapiens) (UniProt P00533); conditions: at 0.1 µM
[5] = molecular target: Epidermal growth factor receptor (Homo sapiens) (UniProt P00533); conditions: at 1 µM
[6] = test system: Epidermal growth factor receptor (Homo sapiens), P00533 [L858R]; conditions: at 0.1 µM
[7] = test system: Epidermal growth factor receptor (Homo sapiens), P00533 [L858R]; conditions: at 1 µM
[8] = test system: Epidermal growth factor receptor (Homo sapiens), P00533 [L861Q]; conditions: at 0.1 µM
[9] = test system: Epidermal growth factor receptor (Homo sapiens), P00533 [L861Q]; conditions: at 1 µM
[10] = test system: Epidermal growth factor receptor (Homo sapiens), P00533 [T790M]; conditions: at 0.1 µM
[11] = test system: Epidermal growth factor receptor (Homo sapiens), P00533 [T790M]; conditions: at 1 µM
[12] = test system: Epidermal growth factor receptor (Homo sapiens), P00533 [L858R,T790M]; conditions: at 0.1 µM
[13] = test system: Epidermal growth factor receptor (Homo sapiens), P00533 [L858R,T790M]; conditions: at 1 µM
[14] = molecular target: Ephrin type-A receptor 2 (Homo sapiens) (UniProt P29317); conditions: at 0.1 µM
[15] = molecular target: Ephrin type-A receptor 2 (Homo sapiens) (UniProt P29317); conditions: at 1 µM
[16] = molecular target: T2, Ephrin type-A receptor 3 (Homo sapiens) (UniProt P29320); conditions: at 0.1 µM
T2 sequence (whole entry): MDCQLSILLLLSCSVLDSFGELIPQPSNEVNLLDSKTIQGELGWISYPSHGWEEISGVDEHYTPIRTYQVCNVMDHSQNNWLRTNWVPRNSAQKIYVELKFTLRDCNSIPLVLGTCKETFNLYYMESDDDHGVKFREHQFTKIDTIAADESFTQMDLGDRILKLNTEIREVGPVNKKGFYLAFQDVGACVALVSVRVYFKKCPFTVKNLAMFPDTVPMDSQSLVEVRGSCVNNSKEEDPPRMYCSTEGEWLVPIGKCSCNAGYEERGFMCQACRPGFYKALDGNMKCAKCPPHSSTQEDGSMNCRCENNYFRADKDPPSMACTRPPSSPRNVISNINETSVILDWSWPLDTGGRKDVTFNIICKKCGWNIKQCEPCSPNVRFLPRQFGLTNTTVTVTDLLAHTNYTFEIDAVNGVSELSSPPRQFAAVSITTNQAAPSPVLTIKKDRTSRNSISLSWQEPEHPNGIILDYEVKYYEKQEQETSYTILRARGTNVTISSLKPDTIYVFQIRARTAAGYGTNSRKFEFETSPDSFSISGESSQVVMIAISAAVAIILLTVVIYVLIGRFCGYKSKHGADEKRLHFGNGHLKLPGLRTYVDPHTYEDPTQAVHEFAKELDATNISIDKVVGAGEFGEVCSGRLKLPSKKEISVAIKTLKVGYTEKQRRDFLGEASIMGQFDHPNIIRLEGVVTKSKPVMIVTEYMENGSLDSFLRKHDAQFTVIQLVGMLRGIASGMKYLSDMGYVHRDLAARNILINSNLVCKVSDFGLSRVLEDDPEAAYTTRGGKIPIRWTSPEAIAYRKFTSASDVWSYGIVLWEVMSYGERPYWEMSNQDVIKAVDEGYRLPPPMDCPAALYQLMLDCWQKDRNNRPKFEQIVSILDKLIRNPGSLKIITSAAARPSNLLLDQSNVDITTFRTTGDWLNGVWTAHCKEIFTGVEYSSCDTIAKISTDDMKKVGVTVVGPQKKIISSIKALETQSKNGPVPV

[17] = molecular target: T2, Ephrin type-A receptor 3 (Homo sapiens); conditions: at 1 µM
[18] = molecular target: Ephrin type-A receptor 4 (Homo sapiens) (UniProt P54764); conditions: at 0.1 µM
[19] = molecular target: Ephrin type-A receptor 4 (Homo sapiens) (UniProt P54764); conditions: at 1 µM
[20] = molecular target: T3, Ephrin type-B receptor 2 (Homo sapiens) (UniProt P29323); conditions: at 0.1 µM;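 further: reported as mean inhibition of EPHB2, from the GSK PKIS dataset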
T3 sequence (whole entry): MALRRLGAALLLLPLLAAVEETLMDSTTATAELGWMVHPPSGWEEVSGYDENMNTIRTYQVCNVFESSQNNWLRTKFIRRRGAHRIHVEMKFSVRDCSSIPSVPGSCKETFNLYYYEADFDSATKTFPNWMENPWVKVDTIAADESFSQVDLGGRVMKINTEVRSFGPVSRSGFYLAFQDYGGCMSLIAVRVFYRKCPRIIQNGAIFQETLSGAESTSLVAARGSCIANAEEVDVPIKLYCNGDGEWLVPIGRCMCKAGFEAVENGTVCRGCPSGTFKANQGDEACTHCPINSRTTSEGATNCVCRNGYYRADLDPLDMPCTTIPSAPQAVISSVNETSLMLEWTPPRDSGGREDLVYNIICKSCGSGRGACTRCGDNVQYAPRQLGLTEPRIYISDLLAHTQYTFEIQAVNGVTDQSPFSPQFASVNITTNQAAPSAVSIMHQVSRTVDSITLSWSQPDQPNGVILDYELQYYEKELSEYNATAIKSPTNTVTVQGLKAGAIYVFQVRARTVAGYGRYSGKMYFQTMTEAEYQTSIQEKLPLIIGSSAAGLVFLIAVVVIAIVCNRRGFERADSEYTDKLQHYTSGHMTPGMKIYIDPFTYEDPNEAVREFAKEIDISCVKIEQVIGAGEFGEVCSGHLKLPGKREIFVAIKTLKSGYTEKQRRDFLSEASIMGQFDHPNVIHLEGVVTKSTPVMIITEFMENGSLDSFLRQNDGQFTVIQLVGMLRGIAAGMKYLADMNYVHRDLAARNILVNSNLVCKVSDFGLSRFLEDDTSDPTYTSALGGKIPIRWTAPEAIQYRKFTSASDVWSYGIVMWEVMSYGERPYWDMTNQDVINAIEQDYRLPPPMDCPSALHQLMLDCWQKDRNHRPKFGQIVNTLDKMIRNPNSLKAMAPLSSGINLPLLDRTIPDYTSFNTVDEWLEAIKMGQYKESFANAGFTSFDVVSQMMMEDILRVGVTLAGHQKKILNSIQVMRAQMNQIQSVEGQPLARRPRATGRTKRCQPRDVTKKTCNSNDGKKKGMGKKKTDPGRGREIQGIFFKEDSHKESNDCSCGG

Chain of Epidermal growth factor receptor (Homo sapiens), P00533 [L858R,T790M] (P00533 whole entry T790M/L858R, looked up): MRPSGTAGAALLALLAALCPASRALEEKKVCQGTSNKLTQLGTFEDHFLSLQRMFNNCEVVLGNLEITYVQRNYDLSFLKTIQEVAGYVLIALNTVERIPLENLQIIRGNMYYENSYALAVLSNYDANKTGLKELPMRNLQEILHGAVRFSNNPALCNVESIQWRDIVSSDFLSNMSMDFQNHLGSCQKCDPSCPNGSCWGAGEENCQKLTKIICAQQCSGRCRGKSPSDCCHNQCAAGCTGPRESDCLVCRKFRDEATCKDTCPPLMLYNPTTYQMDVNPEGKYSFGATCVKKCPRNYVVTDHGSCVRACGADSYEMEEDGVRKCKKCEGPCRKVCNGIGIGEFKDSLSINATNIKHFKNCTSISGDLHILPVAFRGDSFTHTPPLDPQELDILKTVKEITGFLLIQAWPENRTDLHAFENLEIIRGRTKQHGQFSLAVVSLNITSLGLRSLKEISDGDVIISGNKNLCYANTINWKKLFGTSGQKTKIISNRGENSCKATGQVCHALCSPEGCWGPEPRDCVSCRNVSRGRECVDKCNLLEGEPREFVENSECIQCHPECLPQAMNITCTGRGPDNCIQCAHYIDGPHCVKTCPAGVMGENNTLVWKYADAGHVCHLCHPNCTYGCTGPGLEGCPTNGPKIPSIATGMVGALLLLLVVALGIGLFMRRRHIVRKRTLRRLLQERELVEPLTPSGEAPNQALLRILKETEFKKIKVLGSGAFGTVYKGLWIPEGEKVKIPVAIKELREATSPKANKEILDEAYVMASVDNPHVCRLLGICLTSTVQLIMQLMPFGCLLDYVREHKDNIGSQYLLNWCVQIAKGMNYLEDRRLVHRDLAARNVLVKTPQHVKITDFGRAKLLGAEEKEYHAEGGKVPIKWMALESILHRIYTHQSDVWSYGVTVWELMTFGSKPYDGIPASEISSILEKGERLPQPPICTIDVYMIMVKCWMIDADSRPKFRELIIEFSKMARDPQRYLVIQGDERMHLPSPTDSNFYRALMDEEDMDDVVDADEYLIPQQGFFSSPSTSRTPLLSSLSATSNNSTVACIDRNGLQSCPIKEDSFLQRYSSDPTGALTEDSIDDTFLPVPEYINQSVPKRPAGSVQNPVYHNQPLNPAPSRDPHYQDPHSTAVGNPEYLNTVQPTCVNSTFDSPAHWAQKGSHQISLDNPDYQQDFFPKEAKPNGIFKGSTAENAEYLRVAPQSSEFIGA
Chain of Epidermal growth factor receptor (Homo sapiens), P00533 [L861Q] (P00533 whole entry L861Q): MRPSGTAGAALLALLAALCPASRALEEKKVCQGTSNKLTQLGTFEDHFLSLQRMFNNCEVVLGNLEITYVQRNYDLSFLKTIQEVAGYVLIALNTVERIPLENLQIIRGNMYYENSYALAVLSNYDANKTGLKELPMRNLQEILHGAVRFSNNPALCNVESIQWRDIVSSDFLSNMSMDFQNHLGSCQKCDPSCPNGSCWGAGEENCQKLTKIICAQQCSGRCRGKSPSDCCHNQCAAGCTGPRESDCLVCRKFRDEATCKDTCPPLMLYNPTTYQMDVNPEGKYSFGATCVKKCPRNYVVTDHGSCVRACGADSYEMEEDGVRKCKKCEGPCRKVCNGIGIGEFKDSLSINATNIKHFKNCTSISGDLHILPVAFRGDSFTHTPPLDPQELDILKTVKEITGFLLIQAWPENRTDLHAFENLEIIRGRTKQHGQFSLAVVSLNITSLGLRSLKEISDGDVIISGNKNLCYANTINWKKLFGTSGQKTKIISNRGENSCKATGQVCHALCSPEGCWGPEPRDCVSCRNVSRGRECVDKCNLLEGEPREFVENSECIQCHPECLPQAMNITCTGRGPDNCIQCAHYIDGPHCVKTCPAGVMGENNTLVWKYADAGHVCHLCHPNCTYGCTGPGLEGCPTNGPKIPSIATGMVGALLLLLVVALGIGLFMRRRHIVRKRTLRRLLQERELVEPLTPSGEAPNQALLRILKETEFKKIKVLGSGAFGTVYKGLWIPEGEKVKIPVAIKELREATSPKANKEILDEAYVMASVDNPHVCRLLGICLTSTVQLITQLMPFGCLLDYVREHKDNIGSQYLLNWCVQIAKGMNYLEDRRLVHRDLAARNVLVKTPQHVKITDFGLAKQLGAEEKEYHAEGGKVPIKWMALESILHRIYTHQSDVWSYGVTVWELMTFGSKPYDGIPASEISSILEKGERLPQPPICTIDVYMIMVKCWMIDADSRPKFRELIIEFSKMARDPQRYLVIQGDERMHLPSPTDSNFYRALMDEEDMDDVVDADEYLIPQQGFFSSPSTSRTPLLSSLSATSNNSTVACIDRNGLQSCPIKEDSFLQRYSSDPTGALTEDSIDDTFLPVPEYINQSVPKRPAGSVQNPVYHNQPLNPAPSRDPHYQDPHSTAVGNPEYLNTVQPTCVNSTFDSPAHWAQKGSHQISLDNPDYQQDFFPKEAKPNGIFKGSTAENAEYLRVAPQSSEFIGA
Chain of Epidermal growth factor receptor (Homo sapiens), P00533 [L858R] (P00533 whole entry L858R): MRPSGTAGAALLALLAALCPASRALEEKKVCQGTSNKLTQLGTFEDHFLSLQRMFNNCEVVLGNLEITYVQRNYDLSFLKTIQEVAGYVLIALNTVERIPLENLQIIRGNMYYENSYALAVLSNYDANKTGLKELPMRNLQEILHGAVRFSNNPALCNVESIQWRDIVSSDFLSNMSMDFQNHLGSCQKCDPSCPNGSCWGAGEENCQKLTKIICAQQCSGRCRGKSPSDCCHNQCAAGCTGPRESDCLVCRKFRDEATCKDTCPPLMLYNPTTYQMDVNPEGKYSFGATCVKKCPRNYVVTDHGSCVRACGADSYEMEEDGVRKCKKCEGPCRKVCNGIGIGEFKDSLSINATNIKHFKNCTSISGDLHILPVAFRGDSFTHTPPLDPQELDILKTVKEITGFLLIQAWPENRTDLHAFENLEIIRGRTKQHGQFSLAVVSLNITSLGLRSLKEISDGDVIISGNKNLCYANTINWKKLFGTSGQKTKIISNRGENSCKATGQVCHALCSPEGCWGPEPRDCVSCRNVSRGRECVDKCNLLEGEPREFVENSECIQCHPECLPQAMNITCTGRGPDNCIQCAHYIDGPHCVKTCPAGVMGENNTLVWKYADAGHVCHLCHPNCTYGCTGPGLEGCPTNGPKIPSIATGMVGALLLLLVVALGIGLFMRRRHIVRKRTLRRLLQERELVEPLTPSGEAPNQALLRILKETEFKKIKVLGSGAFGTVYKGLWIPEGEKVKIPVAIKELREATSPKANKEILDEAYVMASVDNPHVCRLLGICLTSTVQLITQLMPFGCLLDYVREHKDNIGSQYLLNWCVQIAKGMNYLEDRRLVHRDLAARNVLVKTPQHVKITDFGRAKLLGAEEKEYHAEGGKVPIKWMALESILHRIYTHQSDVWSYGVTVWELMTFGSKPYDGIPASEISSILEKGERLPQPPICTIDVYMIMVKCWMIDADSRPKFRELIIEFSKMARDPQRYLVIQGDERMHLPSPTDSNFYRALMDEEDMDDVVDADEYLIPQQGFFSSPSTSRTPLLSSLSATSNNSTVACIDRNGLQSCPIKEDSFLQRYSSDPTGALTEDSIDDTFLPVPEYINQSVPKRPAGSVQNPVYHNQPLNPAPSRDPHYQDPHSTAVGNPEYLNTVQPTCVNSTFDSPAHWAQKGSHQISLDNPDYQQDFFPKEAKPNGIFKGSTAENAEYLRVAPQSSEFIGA
Chain of Ephrin type-A receptor 4 (Homo sapiens) (P54764 whole entry): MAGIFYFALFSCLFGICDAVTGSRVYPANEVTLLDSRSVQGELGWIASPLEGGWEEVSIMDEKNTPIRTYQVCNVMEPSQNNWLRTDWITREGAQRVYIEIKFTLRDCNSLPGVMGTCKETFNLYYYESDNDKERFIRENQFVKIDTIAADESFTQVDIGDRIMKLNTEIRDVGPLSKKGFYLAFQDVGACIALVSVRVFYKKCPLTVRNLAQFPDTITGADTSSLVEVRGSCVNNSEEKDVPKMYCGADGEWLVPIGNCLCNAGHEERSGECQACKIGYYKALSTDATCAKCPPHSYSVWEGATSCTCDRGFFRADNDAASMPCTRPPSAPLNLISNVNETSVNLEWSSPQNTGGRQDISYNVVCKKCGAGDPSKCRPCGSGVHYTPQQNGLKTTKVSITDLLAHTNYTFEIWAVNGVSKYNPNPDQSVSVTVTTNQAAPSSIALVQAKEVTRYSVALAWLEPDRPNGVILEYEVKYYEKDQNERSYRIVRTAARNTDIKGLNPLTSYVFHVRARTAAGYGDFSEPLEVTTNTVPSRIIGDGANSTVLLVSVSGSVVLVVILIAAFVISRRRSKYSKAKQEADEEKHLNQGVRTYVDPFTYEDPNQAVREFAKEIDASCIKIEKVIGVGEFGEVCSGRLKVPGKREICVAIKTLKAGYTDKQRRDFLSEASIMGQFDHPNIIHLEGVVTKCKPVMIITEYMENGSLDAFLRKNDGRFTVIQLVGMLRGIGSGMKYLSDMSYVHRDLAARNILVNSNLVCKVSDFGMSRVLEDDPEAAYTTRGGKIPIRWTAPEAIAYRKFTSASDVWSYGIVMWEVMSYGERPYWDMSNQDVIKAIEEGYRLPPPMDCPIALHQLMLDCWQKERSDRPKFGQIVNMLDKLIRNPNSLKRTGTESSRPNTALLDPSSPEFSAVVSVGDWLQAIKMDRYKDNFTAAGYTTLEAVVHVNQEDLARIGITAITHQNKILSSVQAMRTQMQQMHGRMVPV
Chain of Tyrosine-protein kinase CSK (Homo sapiens) (P41240 2-450 limits assumed): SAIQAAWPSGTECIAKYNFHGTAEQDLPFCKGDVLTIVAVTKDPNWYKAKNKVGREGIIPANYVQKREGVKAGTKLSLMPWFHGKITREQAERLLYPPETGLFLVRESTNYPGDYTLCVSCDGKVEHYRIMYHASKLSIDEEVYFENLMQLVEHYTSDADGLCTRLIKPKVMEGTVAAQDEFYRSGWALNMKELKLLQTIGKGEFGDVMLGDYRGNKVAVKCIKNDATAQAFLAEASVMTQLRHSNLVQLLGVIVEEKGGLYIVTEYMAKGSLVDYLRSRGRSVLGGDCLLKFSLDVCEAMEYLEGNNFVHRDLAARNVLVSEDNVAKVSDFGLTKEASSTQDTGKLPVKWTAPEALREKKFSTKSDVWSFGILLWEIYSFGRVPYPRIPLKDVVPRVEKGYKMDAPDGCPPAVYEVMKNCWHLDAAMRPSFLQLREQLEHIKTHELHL

O=C1NC(=O)C(c2ccc(Cl)cc2)=C1Nc1ccc(Cl)c(C(=O)O)c1
inhibition [1]: -4.62%
inhibition [2]: 0.03%
inhibition [3]: 2.46%
inhibition [4]: 1.07%
inhibition [5]: 6.73%
inhibition [6]: -2.2%
inhibition [7]: 6.41%
inhibition [8]: 0.32%
inhibition [9]: 1.03%
inhibition [10]: -0.88%
inhibition [11]: -1.21%
inhibition [12]: -0.4%
inhibition [13]: -1.38%
inhibition [14]: -2%
inhibition [15]: -1.26%
inhibition [16]: -3.17%
inhibition [17]: -3.69%
inhibition [18]: -6.1%
inhibition [19]: -6.97%
inhibition [20]: -0.68%

CC1=C(C(=O)Nc2ccc3[nH]ncc3c2)C(c2ccc(F)cc2)NC(=O)N1 (stereo not given)
inhibition [1]: 1.35%
inhibition [2]: 0.44%
inhibition [3]: 0.08%
inhibition [4]: -0.6%
inhibition [5]: 1.27%
inhibition [6]: 3.85%
inhibition [7]: 4.77%
inhibition [8]: 2.31%
inhibition [9]: 1.33%
inhibition [10]: 0.71%
inhibition [11]: 0.87%
inhibition [12]: -2.35%
inhibition [13]: -1.39%
inhibition [14]: -2.91%
inhibition [15]: -2.18%
inhibition [16]: 2.51%
inhibition [17]: 2.14%
inhibition [18]: 4.19%
inhibition [19]: 4.52%
inhibition [20]: 2.76%
